Screens from PubChem.
Only some compounds are listed: those with a hit (about 1.6% of all), similar ones and a draw of the others.
KCNQ2 enhance = KCNQ2 (rat) channel potentiation | O88943 | CHO-K1 KCNQ2, FluxOR thallium flux fluorescence; hits give high values | B-score at 10 µM | 310,000 tested, 0.54% active | AID 2239;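 active = fluorescence ratio B-score at least 3 SD of library B-scores, with initial fluorescence B-score within 3 of them, cut at about 5.3 in these data; same plate scores as AID 2156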;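 also: B-score of peak minus minimum over baseline fluorescence ratio after K+ and Tl+ stimulus; positive B-score means potentiation of KCNQ2 with more thallium influx and brighter signal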
KCNQ2 block = KCNQ2 (rat) channel inhibition. B-score at 10 µM. 310,000 tested, 1.1% active. O88943. CHO-K1 KCNQ2, FluxOR thallium flux, 20 min; hits give low values. AID 2156;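 active = fluorescence ratio B-score at most minus 3 library SDs, with starting brightness B-score within 2 library SDs, cut at about -5.5 in these data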
Active calls of the source: *; i = inactive; / = no result given.

SMILES	KCNQ2 enhance	KCNQ2 block
CC(N)Cc1cn(Cc2ccccc2)c2ccccc12 (configuration not stated)	0.61	i
O=C(c1cccs1)c1cn(Cc2ccccc2Cl)c2ccccc12	-7.33	-7.33*
CN1CC=C(/C=C/c2ccc(-c3ccccc3)cc2)CC1	/	i
CCOc1ccc(-c2cc(C)[n+](CCc3ccc(OC)c(OC)c3)c(-c3ccc(OCC)cc3)c2)cc1	-5.78	-5.78*
Cc1ccc(-n2c(/C=C/c3ccc4c(c3)OCO4)nc3ccccc3c2=O)cc1	-5.65	-5.65*
C=C(C=O)CC1CC(O)[C@]2(C)OC3CC4OC5C[C@]6(C)O[C@]7(C)CCC8OC9C[C@]%10(C)OC%11C(C)=CC(=O)OC%11CC%10OC9C[C@@H](C)C8OC7CC6O[C@]5(C)CC5OC5C4OC3CC2O1 (some centres not stated)	-5.57	-5.57*
Cc1cc(=O)oc2c(C)c(OCC(=O)N3CCN(Cc4ccccc4)CC3)ccc12	/	i
C/C1=C\[C@@H](C)C/C=C/[C@H]2[C@@H]3O[C@]3(C)[C@@H](C)[C@H]3[C@H](Cc4c[nH]c5ccccc45)NC(=O)[C@]32C(=O)/C=C/C(=O)[C@@H]1O	8.3*	i
C[C@]12CC[C@H]3[C@@H](CCC4=CC(=O)CC[C@@]43O)[C@@H]1CCC2=O	/	i
CSc1ccc(CN2CCN(Cc3ccccc3Cl)CC2)cc1	-6.59	-6.59*
O=C(C(=O)N1CCOCC1)c1cn(Cc2ccc(F)cc2)c2ccccc12	0.27	i
Cn1c(O)c(/C=C2\N=c3ccccc3=C2CCNC(=S)NC2CC2)c(=O)n(C)c1=O	/	i
CCOc1ccc(-c2cc(C)[n+](CCO)c(-c3ccc(OCC)cc3)c2)cc1	0.49	i
Cc1ccc(Cn2ccccc2=N)cc1	1.16	i
CC(=NCCCn1ccnc1)c1c(O)n(C2CCCCC2)c(=O)[nH]c1=O	/	i
COc1cc2c(cc1O)CC1c3c(cc(O)c(OC)c3-2)CCN1C (configuration not stated)	/	i
CCc1c(C)nc(N)nc1N1N=C1SCC#N	2.52	i
COCCCn1c(N)c(C(=O)OCCOC)c2nc3ccccc3nc21	0.78	i
Cc1ccc(-n2nc(C)c3c2NC(=O)CSC3c2ccc3c(c2)OCO3)cc1 (configuration not stated)	-5.63	-5.63*
O=C1NC(=O)[C@]2(Cc3ccccc3N3CCN(c4ccccc4)CC32)C(=O)N1Cc1ccccc1 (some centres not stated)	-5.7	-5.7*
O=C1NC(=O)C2(Cc3ccccc3N3CCCC32)C(=O)N1Cc1ccccc1 (configuration not stated)	/	i
CN(C)CCN(C(=O)COc1ccc(Cl)cc1)c1nc2cc3c(cc2s1)OCO3	/	i
CCOC(=O)C1(c2ccccc2)CCN(CC(=O)Nc2ccc(C)cc2)CC1	/	i
CC(=O)Nc1ccccc1C(=O)OCc1ccc(C(=O)c2ccccc2)cc1	-6.48	-6.48*
Cc1cccc(C(=O)NC(Oc2ccccc2)C(Cl)(Cl)Cl)c1 (configuration not stated)	-5.67	-5.67*
SMILES	KCNQ2 enhance	KCNQ2 block
C=C(CO)CC1CC(O)[C@]2(C)OC3CC4OC5C[C@]6(C)O[C@]7(C)CCC8OC9C[C@]%10(C)OC%11C(C)=CC(=O)OC%11CC%10OC9C[C@@H](C)C8OC7CC6O[C@]5(C)C/C=C\C4OC3CC2O1 (some centres not stated)	0.1	i
O=C1NC(=O)N(c2ccc(Cl)cc2)C(=O)/C1=C/c1coc2ccc(O)cc2c1=O	/	i
Cc1ccc(C(c2nnnn2Cc2ccccc2)N2CC=C(c3ccc(F)cc3)CC2)cc1 (configuration not stated)	-5.72	-5.72*
Cc1ncc(CN2CCCC(C(=O)c3ccc(C(C)(C)C)cc3)C2)s1 (configuration not stated)	/	i
Cc1cc(C)[n+](C2C3CC4CC(C3)CC2C4)o1 (configuration not stated)	/	i
C[C@@H]1CC2(CCCC[N+]2(C)C)C[C@H]1C	0.97	i
COc1ccccc1CNC(=O)CCC(=O)N1C[C@H]2C[C@@H](C1)c1cccc(=O)n1C2	0.58	i
Cc1nc2ccccc2c(=O)n1-c1ccc(Br)cc1[N+](=O)[O-]	7.41*	i
O=C(COc1ccccc1)N1CCN(CC2CC=CCC2)CC1 (configuration not stated)	/	i
CSc1ccc(CN2CCN(C(=O)Cc3ccccc3)CC2)cc1	0.4	i
CCCN1CCCC(C(=O)c2cc(C)c(OC)c(C)c2)C1 (configuration not stated)	/	i
O=C(CNC(=O)c1ccccc1Cl)Nc1ccc(Br)cc1C(=O)c1ccccc1	0.06	i
CSc1ccc(CN2CCN(C(=O)COc3cccc(C)c3)CC2)cc1	/	i
COC(=O)CCCC(NC(=S)N1CC2C[C@@H](C1)Cn1c2cccc1=O)C(=O)OC (some centres not stated)	0.45	i
O=P(O)(Oc1ccccc1)OC(c1ccccc1)C(F)(F)F (configuration not stated)	0.26	i
